# Values joined by “and” are separate entries in the source; they are usually repeats but may differ in a detail not shown here. Equal values may be shown once. Inconclusive results are not listed. A call without a number means that no potency is given here. Active and inactive are the calls of the source. Calls follow the shape of the full dose curve.
# Experiment: qHTS assay for small molecule agonists of the p53 signaling pathway - cell viability (AID 651633); also: nearly all actives have a fitted effect of over 30% in size
# Conditions: p53RE-bla HCT-116 viability, ATP luminescence, 16 h; series mostly up to 83.3 µM
# From the text: National Center for Advancing Translational Sciences [NCATS]
# NIH Chemical Genomics Center [NCGC]
# U.S. Environmental Protection Agency [EPA]
# National Institutes of Environmental Health Sciences [NIEHS]
# National Toxicology Program [NTP]
# U.S. Food and Drug Administration [FDA]
# p53, a tumor suppressor protein, is activated following cellular insult, including DNA damage and other cellular stresses. The activation of p53 regulates cell fate by inducing DNA repair, cell cycle arrest, apoptosis, or cellular senescence. The activation of p53, therefore, is a good indicator of DNA damage and other cellular stresses. […] The activation of the reporter gene under culture conditions can be detected by fluorescence intensity. This cell line was used to screen the Tox21 compound library in a 1536-well plate format and to identify agonists that activate the p53 signaling pathway.
# Tox21 Assay Protocol Summary:
# The p53RE-bla cells were dispensed at 4,000 cells/5 ul/well in 1536-well black wall/clear bottom plates using a Multidrop dispenser. After the assay plates were incubated at a 37 C/5% CO2 incubator for 5 hours, 23 nL of compounds dissolved in DMSO, positive controls or DMSO only was transferred to the assay plate by a pin tool. The plates were incubated at 37 C for 16 hours. After 1 uL of LiveBLAzerTM B/G FRET substrate was added using a Flying Reagent Dispenser, the plates were incubated at room temperature for 2 hours, and fluorescence intensity was measured by an Envision plate reader.
# For cell viability readout that measures cytotoxicity, 4 ul/well of CellTiter-Glo reagent was added into the assay plates using a Flying Reagent Dispenser. After 30 min incubation at room temperature, the luminescence intensity in the plates was measured using a ViewLux plate reader.
# Potency is read from the fitted curve at half-maximal effect.
row,SMILES,Potency
1,CCOc1cccc(C2(N3CCN(c4ccccc4)CC3)CCC(C)CC2)c1 (stereo not given),inactive
2,CC(C)c1ccc(NC(=O)N(C)C)cc1,inactive
3,CCCCC#N,inactive
4,C=CCc1ccc(OC(=O)Cc2ccccc2)c(OC)c1,inactive
5,CCCBr,inactive
6,O=C([O-])c1ccccn1.O=C([O-])c1ccccn1.O=C([O-])c1ccccn1.[Cr+3],inactive
7,CCC1(CCC(C)C)C(=O)NC(=O)NC1=O,inactive
8,C[N+]1(CCC(C(N)=O)(c2ccccc2)c2ccccc2)CCCCC1,inactive
9,CN1C[C@H](C(=O)N[C@]2(C)O[C@@]3(O)[C@@H]4CCCN4C(=O)[C@H](Cc4ccccc4)N3C2=O)C=C2c3cccc4[nH]cc(c34)C[C@H]21,inactive
10,Clc1ccc2ccccc2c1,inactive
11,O=C1NC(=O)C(=O)C(=O)N1,inactive
12,O=C(N[C@H]1CN2CCC1CC2)c1ccc2c(c1)OCCO2,inactive
13,CCCCCCCCCCCC[N+](C)(C)CCOc1ccccc1,29.8 µM (active) and 21.7 µM (active)
14,CN1CC[C@]23c4c5ccc(O)c4O[C@H]2[C@@H](O)CC[C@H]3[C@H]1C5,inactive
15,NC(=O)CF,inactive
16,CCSCc1ccccc1OC(=O)NC,inactive
17,CCC[N+](CCC)(CCC)CCC,inactive
18,CC(Cc1ccccc1)NCc1ccccc1Cl (stereo not given),inactive
19,C=CC(C)(CCC=C(C)C)OC(=O)c1ccccc1N (stereo not given),inactive
20,NP(N)(=O)NC(=O)c1ccc(F)cc1,inactive

row,SMILES,Potency
1,CCCCNC(=O)OCC#CI,60.8 µM (active)
2,Cc1ncc(C[n+]2csc(CCO)c2C)c(N)n1,inactive
3,C[C@H](N)[C@H](O)c1ccc(O)c(O)c1,inactive
4,Clc1ccc(Cl)c(Cl)c1,inactive
5,FC(F)OC(F)(F)C(F)Cl (stereo not given),inactive
6,COCc1cnc(C2=NC(C)(C(C)C)C(=O)N2)c(C(=O)O)c1 (stereo not given),inactive
7,CCCCCBr,inactive
8,Cc1ccccc1,inactive
9,CN(C1CCCCC1)C1CCCCC1,inactive
10,COC1=CC(=O)O[C@@H](/C=C/c2ccc3c(c2)OCO3)C1,inactive
11,C[CH2][Hg][S]c1ccccc1C(=O)O,3.35 µM (active) and 2.43 µM (active)
12,O=C(O)c1cc(I)cc(I)c1I,inactive
13,O=C(N/N=C/c1ccc([N+](=O)[O-])o1)c1cc([N+](=O)[O-])cc([N+](=O)[O-])c1O,26.6 µM (active)
14,CC(C)C1(C)N=C(c2ncccc2C(=O)O)NC1=O (stereo not given),inactive
15,O=S(=O)(c1ccccc1)c1ccccc1,inactive
16,CCCCCCCCCCCCCCCl,inactive
17,CCCC(C)(COC(N)=O)COC(=O)NC(C)C (stereo not given),inactive
18,O=[N+]([O-])O[C@H]1CO[C@H]2[C@@H]1OC[C@H]2O[N+](=O)[O-],inactive
19,O=C(CCl)CCl,inactive
20,CCCN(CCC)C(=O)Cc1c(-c2ccc(Cl)cc2)nc2ccc(Cl)cn12,inactive
